Compounds with a hit are over-represented: about 1.3% of the library has one in this group of screens.
C-LANA FP = inhibitors of KSHV LANA C-terminal domain DNA binding. MBP-C-LANA/FAM-LBS DNA binding, fluorescence polarization. inhibition, % at 9 µM. 340,000 tested, 0.078% active;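 active = highest replicate inhibition at or above 60% at 9 µM, even if other replicates fall short; inactive = all replicates below 60% inhibition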
E coli Lon inh = E. coli protease La inhibition; P0A9M0; AID 602123; 360,000 tested, 0.42% active; inhibition, % at 7.94 µM; purified E. coli Lon protease, fluorescence polarization; in the data active = inhibition above about 13%, passing the limit was not always enough
MCL1 BIM primary = inhibitors of human MCL1 binding to BIM-BH3 peptide; Q07820; 320,000 tested, 0.68% active; GST-MCL1 / FITC-Bim-BH3 fluorescence polarization; inhibition, % at 10.9 µM;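 active = inhibition above the mean inhibition of all tested compounds plus 3 SD, set per campaign, cut at about 40% in these data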;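 also: higher means more loss of mP so more displacement of Bim peptide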
Keap1-Nrf2 PPI = inhibitors of human Keap1-Nrf2 protein-protein interaction | Q14145 | 340,000 tested, 0.15% active | Keap1 Kelch-Nrf2 peptide fluorescence polarization, 1536-well | inhibition, % at 9.4 µM; in the data active = inhibition above about 12%;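 also: human Keap1 Kelch domain with fluorescein labeled Nrf2 9mer peptide probe; higher means more block of Keap1 binding to Nrf2 peptide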
Bcl-xL primary = blocks human Bcl-xL binding to Bim BH3 peptide; Q07817; GST-Bcl-xL / FITC-Bim BH3 peptide fluorescence polarization; inhibition, % at 10.9 µM; 320,000 tested, 0.7% active; AID 2129;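 active = inhibition above the mean of all tested compounds plus 3 SD, cutoff set per campaign, cut at about 30% in these data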;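 also: inhibitors lower millipolarization by displacing the labeled peptide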
GLD-1 TGE inh = GLD-1-TGE RNA interaction inhibition (C. elegans) | Q17339 | purified GLD-1 + fluorescein TGE RNA, fluorescence polarization | inhibition, % at 5.96 µM | 320,000 tested, 0.44% active | AID 2280;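 active = percent inhibition above a per-plate cutoff, the plate mean of test compounds plus 3 SD, cut at about 30% in these data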
Target sequence (Q17339 whole entry, looked up): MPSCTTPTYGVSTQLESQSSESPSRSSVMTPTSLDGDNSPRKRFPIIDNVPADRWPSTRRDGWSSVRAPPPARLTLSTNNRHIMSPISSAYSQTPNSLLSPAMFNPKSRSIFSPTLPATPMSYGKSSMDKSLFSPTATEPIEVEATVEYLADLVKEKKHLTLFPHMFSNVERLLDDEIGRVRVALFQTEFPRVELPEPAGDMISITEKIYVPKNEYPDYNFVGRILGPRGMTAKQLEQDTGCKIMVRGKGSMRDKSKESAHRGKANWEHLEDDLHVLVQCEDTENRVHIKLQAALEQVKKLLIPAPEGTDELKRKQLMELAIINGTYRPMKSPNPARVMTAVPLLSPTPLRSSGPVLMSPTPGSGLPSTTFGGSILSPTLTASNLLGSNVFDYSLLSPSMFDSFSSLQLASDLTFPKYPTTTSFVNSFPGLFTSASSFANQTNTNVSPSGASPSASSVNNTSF
BCLXL inh confirm = Bcl-xL (human) inhibition, MCL1 counter-screen confirmation; shares compounds with MCL1 BIM primary; GST-Bcl-xL / FITC-Bim BH3 peptide FP binding; 1,700 tested, 54% active; inhibition, % at 10.9 µM;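 active = inhibition above a cutoff equal to the mean inhibition of all tested compounds plus 3 SD, cut at about 30% in these data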
MCL1 inh confirm = confirmation of human MCL1 and BIM-BH3 interaction inhibitors. GST-MCL1 / FITC-Bim-BH3 fluorescence polarization. 1,700 tested, 61% active. shares compounds with MCL1 BIM primary. inhibition, % at 10.9 µM. AID 2168;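 active = inhibition above the average of all tested compounds plus 3 SD, cut at about 40% in these data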
Of the large screens only hits and unclear results are named; the others gave an inactive call (follow-up assays come after a bar, where shown).

CC1=NOC2(C1)N(C)c1ccccc1C2(C)C (stereo unspecified)	none
C=CCOc1ccc(C2C3=C(CCCC3=O)N(CC(=O)O)C3=C2C(=O)CCC3)cc1OCC	none
O=[N+]([O-])c1nn(-c2ccc3c(c2)OCCO3)n(O)c1=NCc1ccccc1Cl	MCL1 BIM primary 54, Bcl-xL primary 42 | BCLXL inh confirm inactive | MCL1 inh confirm inactive
C=CCOc1c(Br)cc(C2C3=C(CCCC3=O)N(C)C3=C2C(=O)CCC3)cc1OCC	MCL1 BIM primary 43 | BCLXL inh confirm inactive | MCL1 inh confirm inactive
Brc1ccc2nc(-c3ccco3)c(CC3CCCCC3)n2c1	none (no result: C-LANA FP, MCL1 BIM primary, Keap1-Nrf2 PPI, Bcl-xL primary, GLD-1 TGE inh)
COc1ccc(-n2nnnc2C2c3ccccc3C(=O)N2C2CCN(Cc3ccccc3)CC2)cc1 (stereo unspecified)	none (no result: C-LANA FP, MCL1 BIM primary, Keap1-Nrf2 PPI, Bcl-xL primary, GLD-1 TGE inh)
CCc1ccc(CN(C)Cc2nc(COc3ccccc3)no2)nc1	none
CN(C)c1ccc(/C=C/c2cc[n+]([O-])cc2)cc1	MCL1 BIM primary 108.6, Bcl-xL primary 100.7, GLD-1 TGE inh 51.6 (no result: C-LANA FP, E coli Lon inh, Keap1-Nrf2 PPI) | BCLXL inh confirm 88.6 | MCL1 inh confirm 100.0
Cc1ccc(C(=O)Nc2nnc(CC(=O)N/N=C/c3ccncc3)s2)cc1	none
CCCSCC(=O)Nc1ncc2c(n1)-c1ccccc1CC2	MCL1 BIM primary 62, Bcl-xL primary 66 | BCLXL inh confirm 71 | MCL1 inh confirm 90
COCc1cc(=O)[nH]c2cc(NC(=O)c3cccc(OC)c3)c(C)cc12	none
COc1cc(Cl)ccc1OCc1cc(C(=O)N2CCCCCCC2)no1	MCL1 BIM primary 84.1 | BCLXL inh confirm inactive | MCL1 inh confirm inactive
O=C(O)c1ccccc1-c1ccc(/C=c2\sc3nc4cc(Br)cnc4n3c2=O)o1	C-LANA FP 74.2, MCL1 BIM primary 59.5, Bcl-xL primary 38.2 | BCLXL inh confirm inactive | MCL1 inh confirm inactive
C/C(=N\OCC(=O)NC12CC3CC(CC(C3)C1)C2)c1cc2ccccc2o1	none
CCOc1ccc(N(CC(=O)NCCc2ccccc2)C(=O)c2csnn2)cc1	none
O=c1c2c(ncn2C2CCCC2)n(Cc2ccccc2)c(=O)n1CCOc1ccccc1	none
O=C(NCCC(=O)N1CCN(Cc2c(F)cccc2Cl)CC1)c1ccc(Cl)cc1	none
Cc1cccc(NC(=O)CNC(=O)c2cccc(-n3cccc3)c2)c1C	MCL1 BIM primary 49 | BCLXL inh confirm inactive | MCL1 inh confirm 57
COc1ccc(NC(=O)c2cccc(S(=O)(=O)N3CCc4ccccc43)c2)cn1	MCL1 BIM primary 60, Bcl-xL primary 61, GLD-1 TGE inh 49 | BCLXL inh confirm 46 | MCL1 inh confirm 58
CCSc1nnc(NC(=O)CCN2C(=O)C3CCCCC3C2=O)s1 (stereo unspecified)	none
CN(C)C(=O)N1CCN(C(=O)N2CCOCC2)CC1	MCL1 BIM primary 139, Bcl-xL primary 158, GLD-1 TGE inh 101 | BCLXL inh confirm inactive | MCL1 inh confirm inactive
CC(C)C(NS(=O)(=O)c1ccc2c(c1)C(C)(C)C(=O)N2C)C(=O)NCc1ccc(F)cc1 (stereo unspecified)	none
Nc1ncnc2oc(-c3ccco3)c(-c3ccco3)c12	MCL1 BIM primary 95, Bcl-xL primary 36 | BCLXL inh confirm 40 | MCL1 inh confirm 93
CC(C)(C)OC(=O)N1CC=C2C(C#N)=C(N)C(C#N)(C#N)[C@H](c3cccnc3)[C@H]2C1	MCL1 BIM primary 66.7, Bcl-xL primary 53.2, GLD-1 TGE inh 36.5 | BCLXL inh confirm 45.3 | MCL1 inh confirm 47.2
CC1(c2ccc3noc(-c4ccccc4)c3c2)OCCO1	none
O=C1NC(=O)C(c2ccccc2[N+](=O)[O-])=C1Nc1ccc(O)c(Cl)c1	MCL1 BIM primary 50.2 | BCLXL inh confirm inactive | MCL1 inh confirm inactive
COc1ccccc1/C=c1\sc2nc(-c3ccccc3OC)nn2c1=O	none

High-throughput results deposited in PubChem BioAssay by several laboratories.
